High-throughput results from PubChem BioAssay.
Hits are enriched below; roughly 1.2% of the tested compounds scored in any of these assays.
CIT2 TOR yeast – modulators of CIT2-GFP expression in yeast, primary screen, S. cerevisiae, GFP fusion, multiplex flow cytometry, MLPCN library; AID 2029, 2009; S. cerevisiae CIT2-GFP strain, 3 h; 100 means same as DMSO wells; 320,000 compounds, 0.065% hits; GFP response vs DMSO, % at 10 µM;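 active means GFP response relative to DMSO above a set limit, near the screen mean plus 3 SD, cut at about 150% in these data; inconclusive means Fewer than 70 cells measured for a yeast strain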;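 further: ratio of well median GFP fluorescence to mean of DMSO wells on the plate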
MEP2 TOR yeast – modulators of MEP2-GFP levels in yeast, primary screen, S. cerevisiae, multiplex flow cytometry, MLPCN library | S. cerevisiae MEP2-GFP strain, 3 h; 100% = DMSO control level | GFP response vs DMSO, % at 10 µM | 330,000 compounds, 0.51% hits;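 active means GFP response versus DMSO above a set limit, roughly screen mean plus 3 SD, cut at about 180% in these data; inconclusive means fewer than 70 cells counted for a yeast strain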;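 further: median GFP fluorescence of the barcode-gated MEP2-GFP cells per well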
LAP4 TOR yeast – modulators of LAP4-GFP expression in yeast, primary screen, S. cerevisiae, multiplex flow cytometry, MLPCN library; AID 2023, 2009; GFP response vs DMSO, % at 10 µM; 3 h; median GFP as percent of DMSO wells; 320,000 compounds, 0.34% hits;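 active means GFP response vs DMSO above a set limit, about the screen mean plus 3 SD, cut at about 150% in these data; inconclusive means under 70 cell events counted for the yeast strain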
AGP1-GFP MLPCN – modulators of AGP1-GFP expression in yeast TOR pathway, primary screen, cell-based, multiplex flow cytometry, S. cerevisiae, MLPCN library | 3 h; GFP as percent of DMSO wells | GFP response vs DMSO, % at 10 µM | 320,000 compounds, 0.02% hits;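 active means GFP response relative to DMSO above a set limit, near screen average plus 3 SD, cut at about 150% in these data; inconclusive means fewer than 70 cells counted for the yeast strain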;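 further: median GFP channel fluorescence of the gated AGP1 strain per well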
DSG3 Ab inh – inhibitors of pemphigus antibody binding to DSG3, primary screen, biochemical, bead-based, flow cytometry, scFv-GFP. Desmoglein-3 (Homo sapiens), P32926. DSG3-coupled beads, scFv-anti-DSG3-GFP binding; active compounds read low. binding (percent of control), % at 10 µM. 310,000 compounds, 0.48% hits;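 active means binding more than 3 SD below its plate's average and above zero; inconclusive means below that plate limit but binding exactly zero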;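 further: hits lower antibody fragment binding to DSG3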
Target sequence (P32926 whole entry, looked up, the tested form may be a part): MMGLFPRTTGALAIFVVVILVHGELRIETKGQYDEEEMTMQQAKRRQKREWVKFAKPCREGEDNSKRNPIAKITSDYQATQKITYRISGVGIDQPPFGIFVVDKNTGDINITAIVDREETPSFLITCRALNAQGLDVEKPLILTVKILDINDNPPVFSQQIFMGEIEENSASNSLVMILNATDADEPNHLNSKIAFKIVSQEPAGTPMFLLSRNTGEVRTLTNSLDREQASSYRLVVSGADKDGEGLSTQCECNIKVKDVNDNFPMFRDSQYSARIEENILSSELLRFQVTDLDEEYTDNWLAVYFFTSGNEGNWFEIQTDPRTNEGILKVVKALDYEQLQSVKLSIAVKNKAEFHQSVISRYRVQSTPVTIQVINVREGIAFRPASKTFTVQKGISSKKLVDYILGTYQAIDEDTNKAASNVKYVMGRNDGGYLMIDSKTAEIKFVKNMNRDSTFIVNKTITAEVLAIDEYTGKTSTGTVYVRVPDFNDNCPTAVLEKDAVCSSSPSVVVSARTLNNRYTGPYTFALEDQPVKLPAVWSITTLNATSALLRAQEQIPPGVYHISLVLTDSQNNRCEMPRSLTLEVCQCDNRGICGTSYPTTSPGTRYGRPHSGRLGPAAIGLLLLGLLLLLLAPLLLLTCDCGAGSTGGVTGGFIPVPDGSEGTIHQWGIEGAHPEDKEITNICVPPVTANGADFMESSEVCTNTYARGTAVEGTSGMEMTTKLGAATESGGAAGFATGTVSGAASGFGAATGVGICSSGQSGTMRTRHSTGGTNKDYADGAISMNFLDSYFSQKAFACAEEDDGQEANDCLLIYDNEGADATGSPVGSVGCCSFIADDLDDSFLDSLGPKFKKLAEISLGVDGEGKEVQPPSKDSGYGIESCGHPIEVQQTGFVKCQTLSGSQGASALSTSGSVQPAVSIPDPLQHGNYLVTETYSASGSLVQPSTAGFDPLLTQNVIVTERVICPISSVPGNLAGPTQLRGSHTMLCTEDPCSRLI
RPL19A-GFP yeast – RPL19A-GFP expression modulators in yeast, primary screen, cell-based, S. cerevisiae, multiplex flow cytometry, MLPCN. S. cerevisiae RPL19A-GFP strain, 3 h; active compounds read low. AID 2025, 2009. 330,000 compounds, 0.3% hits. percent response vs DMSO, % at 10 µM;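 active means percent response vs DMSO below 50%; inconclusive means fewer than 70 events counted for the yeast strain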;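 further: median channel GFP fluorescence of the barcoded RPL19A-GFP strain; ratio of sample median GFP to plate DMSO average so 100% = DMSO; lower means less RPL19A-GFP as with rapamycin TOR inhibition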
* hit, by the source's call; [ ] = dose if it differs, or a comment.

How did CCOc1ccc(CC(=O)NNC(=S)NCCc2ccccc2)cc1 do in these assays?
CIT2 TOR yeast: 96; MEP2 TOR yeast: 111; LAP4 TOR yeast: 103; AGP1-GFP MLPCN: 101; DSG3 Ab inh: 66*; RPL19A-GFP yeast: 111

What do the screens show for `Cn1c(O)c(N=NC(=O)CNC(=O)c2ccccc2)c2cc(Br)ccc21`?
CIT2 TOR yeast: 95; MEP2 TOR yeast: 95; LAP4 TOR yeast: 95; AGP1-GFP MLPCN: 96; RPL19A-GFP yeast: 96

Results for Cn1c(COc2ccc(Cl)cc2)nnc1SCC(=O)NC1CCCC1 ?
CIT2 TOR yeast: 116; MEP2 TOR yeast: 109; LAP4 TOR yeast: 90; AGP1-GFP MLPCN: 98; RPL19A-GFP yeast: 104

What do the screens show for `C=CCNC(=O)CCC(=O)NNc1nc2ccccc2c2nc(-c3ccccc3)nn12`?
CIT2 TOR yeast: 110; MEP2 TOR yeast: 105; LAP4 TOR yeast: 98; AGP1-GFP MLPCN: 104; DSG3 Ab inh: 98; RPL19A-GFP yeast: 105

How did CCOc1ccc(CCNC(=O)c2cc(C)nc3ccccc23)cc1OCC do in these assays?
CIT2 TOR yeast: 107; MEP2 TOR yeast: 108; LAP4 TOR yeast: 103; AGP1-GFP MLPCN: 103; DSG3 Ab inh: 114; RPL19A-GFP yeast: 108

How did Cc1c(S(=O)(=O)Nc2cccc3ccccc23)c(=O)n(C)c(=O)n1C do in these assays?
CIT2 TOR yeast: 98; MEP2 TOR yeast: 102; LAP4 TOR yeast: 100; AGP1-GFP MLPCN: 99; DSG3 Ab inh: 98; RPL19A-GFP yeast: 96

Results for C#CCOCCOCCOCCNc1nc(N2CCN(C(=O)CCCCCCCCCCNC(=O)[C@H](CCCCN)n3cc(C[C@@H](C)CC)nn3)CC2)nc(N2CCN(C(=O)CCCCCCCCCCNC(=O)[C@H](CCCN=C(N)N)n3cc(C[C@@H](C)CC)nn3)CC2)n1 ?
CIT2 TOR yeast: 99; MEP2 TOR yeast: 114; LAP4 TOR yeast: 198*; AGP1-GFP MLPCN: 99; DSG3 Ab inh: 164; RPL19A-GFP yeast: 63

Results for CCN(CC)N=Nc1[nH]nc2nc(C)cc(C)c12 ?
CIT2 TOR yeast: 157*; MEP2 TOR yeast: 152; LAP4 TOR yeast: 138; AGP1-GFP MLPCN: 133; DSG3 Ab inh: 105; RPL19A-GFP yeast: 106

Results for CCn1nc(C(=O)NCCc2ccc3c(c2)OCCO3)c2ccccc2c1=O ?
CIT2 TOR yeast: 105; MEP2 TOR yeast: 103; LAP4 TOR yeast: 94; AGP1-GFP MLPCN: 99; DSG3 Ab inh: 95; RPL19A-GFP yeast: 98

How did O=S(=O)(NCC(c1cccnc1)N1CCOCC1)c1ccccc1 (configuration not stated) do in these assays?
CIT2 TOR yeast: 104; MEP2 TOR yeast: 102; LAP4 TOR yeast: 88; AGP1-GFP MLPCN: 97; DSG3 Ab inh: 87; RPL19A-GFP yeast: 106

How did Cc1ccccc1Oc1ncnc2oc(-c3ccccc3)cc12 do in these assays?
CIT2 TOR yeast: 110; MEP2 TOR yeast: 267*; LAP4 TOR yeast: 92; AGP1-GFP MLPCN: 28; DSG3 Ab inh: 101

How did C=CCn1c(SCC(=O)NC(=O)NCCC)nnc1C1CCCCC1 do in these assays?
CIT2 TOR yeast: 97; MEP2 TOR yeast: 100; LAP4 TOR yeast: 93; AGP1-GFP MLPCN: 95; DSG3 Ab inh: 117

How did CN(CCCNC(=O)c1cc2c(=O)[nH]c3ccccc3c2n1C)Cc1ccccc1 do in these assays?
CIT2 TOR yeast: inconclusive; MEP2 TOR yeast: 91; LAP4 TOR yeast: 129; AGP1-GFP MLPCN: inconclusive; DSG3 Ab inh: 100; RPL19A-GFP yeast: 31*[may fluoresce violet]

What do the screens show for `O=C(COc1ccccc1)Nc1cc(Cl)ccc1Cl`?
CIT2 TOR yeast: 99; MEP2 TOR yeast: 107; LAP4 TOR yeast: 101; AGP1-GFP MLPCN: 92; DSG3 Ab inh: 80*; RPL19A-GFP yeast: 102

What do the screens show for `Cc1nn(C)c(C)c1CS(=O)(=O)c1ccccc1`?
CIT2 TOR yeast: 100; MEP2 TOR yeast: 104; LAP4 TOR yeast: 104; AGP1-GFP MLPCN: 107; DSG3 Ab inh: 108; RPL19A-GFP yeast: 104

What do the screens show for `O=C(c1cc(-c2cccc(Cl)c2)on1)N1CCc2ccccc2C1`?
CIT2 TOR yeast: 166*; MEP2 TOR yeast: 99; LAP4 TOR yeast: 89; AGP1-GFP MLPCN: 68; DSG3 Ab inh: 98; RPL19A-GFP yeast: 105

Results for C#CCOCCOCCOCCNc1nc(N2CCN(C(=O)CCCCCCCCCCNC(=O)[C@H](CCCN=C(N)N)n3cc(C[C@@H](C)CC)nn3)CC2)nc(N2CCN(C(=O)CCCCCCCCCCNC(=O)[C@@H]([C@H](C)CC)n3cc(CCCCCN)nn3)CC2)n1 ?
CIT2 TOR yeast: 76; MEP2 TOR yeast: 92; LAP4 TOR yeast: 193*; AGP1-GFP MLPCN: 83; RPL19A-GFP yeast: 70

Results for O=CNc1c(Br)cc2c(c1Br)Cc1cc(Br)ccc1-2 ?
DSG3 Ab inh: 87

How did O=C(Nc1nc2c(s1)CN(Cc1ccccc1)CC2)c1cccc(S(=O)(=O)N2CCc3ccccc32)c1 do in these assays?
CIT2 TOR yeast: inconclusive; MEP2 TOR yeast: inconclusive; LAP4 TOR yeast: inconclusive; AGP1-GFP MLPCN: inconclusive; DSG3 Ab inh: 99; RPL19A-GFP yeast: 20*[may fluoresce violet]

What do the screens show for `OC1(c2ccccc2)CC(c2ccccc2)c2ccccc2O1` (configuration not stated)?
DSG3 Ab inh: 49*

Results for CC(C)(CNC(=O)CNC(=O)c1ccc(Cl)cc1Cl)N1CCOCC1 ?
DSG3 Ab inh: 115

How did COc1cccc(OCC(=O)O)c1 do in these assays?
CIT2 TOR yeast: 107; MEP2 TOR yeast: 101; LAP4 TOR yeast: 100; AGP1-GFP MLPCN: 104; DSG3 Ab inh: 107; RPL19A-GFP yeast: 95

Results for Cc1ccccc1CN(C)C(=O)COC(=O)CSc1ccc([N+](=O)[O-])cc1 ?
CIT2 TOR yeast: 98; MEP2 TOR yeast: 98; LAP4 TOR yeast: 128; AGP1-GFP MLPCN: 100; DSG3 Ab inh: 107; RPL19A-GFP yeast: 94

What do the screens show for `CC1Cc2cc(S(=O)(=O)CCC(=O)NC3CCCCC3)ccc2N1C(=O)C1CC1` (configuration not stated)?
CIT2 TOR yeast: 103; MEP2 TOR yeast: 97; LAP4 TOR yeast: 94; AGP1-GFP MLPCN: 103; DSG3 Ab inh: 98; RPL19A-GFP yeast: 102

Results for CCOC(=O)C1CCCN(C(=O)c2ccc(-c3ccc([N+](=O)[O-])cc3)o2)C1 (configuration not stated) ?
CIT2 TOR yeast: 70; MEP2 TOR yeast: 79; LAP4 TOR yeast: 169*; AGP1-GFP MLPCN: 84; DSG3 Ab inh: 89; RPL19A-GFP yeast: 96

What do the screens show for `Cc1ccnn1CCC(=O)N1CCCC(Nc2ccc(C(C)C)cc2)C1` (configuration not stated)?
DSG3 Ab inh: 99
